Experimental findings from PubChem BioAssay are described below.

The experiment can be described thus: TOR pathway CIT2 reporter hit retest – S. cerevisiae, GFP fusion, cherry picks, mother/daughter gates, confirmation (AID 2274). Particulars: S. cerevisiae CIT2-GFP strain, flow cytometry, 3 h; measured here: daughter cell gate; at 10 µM; stronger effect = higher value.
For the molecule `Cc1ccc(/C=C/C(=O)c2ccc([N+](=O)[O-])o2)cc1`, the GFP response, % of DMSO turned out to be 114%.
In turn, `CCCN1CCc2c(sc(NC(=S)NC(=O)c3ccccc3)c2C#N)C1` came in with a GFP response, % of DMSO of 99.2%.
The value for `O=C(CN1CCN(Cc2ccccc2Cl)C1=O)NC1CCCCCCC1` was 106%; that for `O=c1oc(/C=C/c2ccc([N+](=O)[O-])s2)nc2ccccc12` was 180%; that for `COc1ccccc1Oc1ccc(S(=O)(=O)N2CCCC2)cc1` was 94.8%.
The value for `COc1ccc(C(=O)Nc2c(N)nc[nH]c2=O)cc1` was 103%.
The value for `Cc1[nH]n(-c2ncc(-c3ccccc3)s2)c(=O)c1C(c1ccc(Cl)cc1)C(C#N)C#N` (stereo not drawn) was 101%.
As to `COc1ccc(-c2cc3cc(C(=O)O)ccn3c2C(=O)c2ccccc2)cc1`, the GFP response, % of DMSO is 99.1%.
The value for `CCOC(=O)c1ccc(NC(=O)CCc2nc(-c3ccc(Cl)cc3)no2)cc1` was 105%; that for `CS(=O)(=O)N1N=C(c2ccco2)CC1c1ccc(Br)cc1` (stereo not drawn) was 103%.
`O=C(O)c1ccc2c3c(ncnc13)-c1ccccc1C2=O` had a GFP response, % of DMSO of 105%.
As for `CCN(CC)C(=O)c1ccc2c3c(cccc13)C(=O)N(CCc1ccc(OC)c(OC)c1)C2=O`, the GFP response, % of DMSO came to 98.3%.
Take `Oc1cccc(/C=N/c2c(-c3ccco3)nc3ccccn23)c1`: the GFP response, % of DMSO was determined as 98.3%.
For `O=C(Nc1nccs1)C(c1ccccc1)N1CCCCC1` (stereo not drawn), the GFP response, % of DMSO turned out to be 92%.
In turn, `CCN1/C(=C/c2ccc3cc(C)ccc3[n+]2CC)Sc2ccc3sccc3c21` returned a GFP response, % of DMSO of 110%.
The value for `COCCCN(C(=O)c1ccco1)c1nc(-c2cc(OC)ccc2OC)cs1` was 103%; that for `O=C1[C@@H]2C3C=CC(O3)[C@@H]2C(=O)N1c1ccccc1` was 101%.
The value for `CCOC(=O)C1CCCN(c2nc3c(C)cccn3c(=O)c2/C=C(\C#N)C(=O)NCc2ccco2)C1` (stereo not drawn) was 104%.
